# NALP3 yeast inh – NALP3 inhibition in yeast; Yeast reconstituted NLRP3/ASC/caspase-1, beta-gal luminescence, 24 h; inhibition, % at 10 µM; 0.39% of 330,000 active;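 active means inhibition of 50% or more; inactive means inhibition below 50%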;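 further: plate controls were induced DMSO wells for no effect and uninduced yeast grown without galactose for full effect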
# tim10-1 inh – tim10-1 yeast growth inhibition; S. cerevisiae tim10-1 ts strain growth, BacTiter-Glo, 24 h; inhibition, % at 20 µM; 2.2% of 330,000 active; AID 463190;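 active means inhibition of at least 40%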;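 further: mutant grown at 25 °C; 0% = DMSO wells with yeast and 100% = wells holding no yeast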
# NALP1 yeast inh – blocks the NALP1 inflammasome reconstituted in yeast; AID 2071; S. cerevisiae NALP1/ASC/caspase-1 growth, X-gal OD620, 72 h; inhibition, % at 10 µM; 0.61% of 280,000 active; in the data active means inhibition mostly above about 24%, no sharp cut-off; inactive means mostly below about 32%
# V-ATPase pH – regulators of yeast V-ATPase proton transport | S. cerevisiae, pHLuorin cytosolic pH fluorescence | response, % at 10 µM | 0.37% of 350,000 active; in the data active means response mostly above about 7.3%, no sharp cut-off; inactive means mostly below about 5.4%; further: actives read high
# tim23-1 inh – tim23-1 yeast growth inhibition | S. cerevisiae tim23-1 growth, BacTiter-Glo luminescence, 24 h | 1.3% of 330,000 active | AID 463212 | inhibition, % at 20 µM;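 active means growth inhibition of the mutant yeast at or above 50%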;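 further: temperature-sensitive mutant grown at 25 °C; plate controls were DMSO-treated mutant yeast for no effect and medium wells lacking yeast for full effect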
# TIM10 inh – inhibits growth of TIM10 yeast strain; S. cerevisiae TIM10 strain growth, BacTiter-Glo luminescence, 24 h; 1.4% of 330,000 active; inhibition, % at 10 µM;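 active means inhibition of 40% or more at the single tested concentration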;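 further: wild-type TIM10 isogenic control strain grown at permissive 25 °C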
# tim23-1 conf – tim23-1 yeast growth inhibition, confirmed. shares compounds with tim23-1 inh. S. cerevisiae tim23-1 growth, BacTiter-Glo luminescence, 24 h. inhibition, % at 20 µM. 83% of 4,400 active. AID 463218;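 active means inhibition above about 39% in either of two replicate wells at 20 µM, limit read from the data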;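 further: temperature-sensitive tim23-1 mutant grown at 25 °C; 0% = DMSO wells with yeast and 100% = medium wells without yeast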
# V-ATPase pH SP – regulators of yeast V-ATPase proton transport. shares compounds with V-ATPase pH. S. cerevisiae pHLuorin cytosolic pH. response, % at 10 µM. 2% of 980 active; in the data active means response above about 24%;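 further: plate controls were vehicle wells for no effect and positive control wells for full effect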
# An asterisk follows results filed as active; nt = no result given. Sampled rows, rich in hits. Any-hit rate of the full collection: about 4.2%.
SMILES,NALP3 yeast inh,tim10-1 inh,NALP1 yeast inh,V-ATPase pH,tim23-1 inh,TIM10 inh,V-ATPase pH SP,others
Cc1ccccc1CN1CCNCC1,4,19,14,11*,12,12,1,
Cn1c(=O)n(C)c2cc([N+](=O)[O-])c(N3CCNCC3)cc21,-6,9,13,-4,3,3,nt,
COC(=O)C1=C(c2cccc(OC)c2OC)C[C@@H]2CC[C@H]1N2C(=O)NCC1CC1,14,-9,nt,-2,-2,0,nt,
COc1cc(/C=C/[N+](=O)[O-])ccc1OC(=O)c1cccnc1,42,-63,17,4,85*,34,nt,tim23-1 conf=-25
CCCCc1nc2ccccc2c(=O)n1-c1ccc(Cl)cc1[N+](=O)[O-],5,-4,6,2,4,3,nt,
N#Cc1ccccc1Cn1cc(C(=O)c2cccs2)c2ccccc21,2,8,7,3,61*,22,nt,tim23-1 conf=13
CCC(C)(C)n1nnnc1C(c1cccs1)N1CC=C(c2ccc(F)cc2)CC1 (stereo not drawn),9,21,-14,3,57*,39,nt,tim23-1 conf=52*
CC(C)OC1CCCC(O)C1CC(=O)O (stereo not drawn),5,1,11,-1,3,0,nt,
O=C(Nc1ccc(F)cc1)c1c(O)c2c(n(Cc3ccccc3)c1=O)CCCC2,20,11,19,10.0*,11,17,4,
C/C(=N\Nc1ccccc1)c1c(O)[nH]c(=O)[nH]c1=O,20,-38,nt,16*,4,-4,-3,
CC(C)c1ccc(C(c2c(O)c3ccccc3oc2=O)c2c(O)c3ccccc3oc2=O)cc1,nt,nt,nt,-1,nt,nt,nt,
Cc1cc(OCC(=O)N2CCC(C(=O)O)(c3ccccc3)CC2)c2c(C)c(C)c(=O)oc2c1,7,-6,4,10*,-1,3,0,
CCOC(=O)c1ccccc1N,5,-16,nt,1,-10,2,nt,
Cc1ccsc1/C=C1\C(=O)NC(=S)N(C)C1=O,27,18,-26,11*,22,10,45*,
CCOc1ccc(N2C(=O)/C(=C/c3ccc(C)o3)C(=O)NC2=S)cc1,-4,39,8,6,20,15,nt,
COc1cc2cc(C(=O)N3CC(COS(C)(=O)=O)c4ccc(O)cc43)[nH]c2c(OC)c1OC (stereo not drawn),nt,nt,nt,2,nt,nt,nt,
CC(=O)C1C2c3ccccc3OC1(C)N=c1s/c(=C/c3cn(C)nc3C)c(=O)n12 (stereo not drawn),9,3,-9,0,8,10,nt,
C#CCOCOCC#CCN(CC)CC,23,-8,0,-1,0,-4,nt,
CC(C)(C)c1ccc(O)c(N=Cc2c(O)ccc3ccccc23)c1,25,14,-16,0,51*,37,nt,tim23-1 conf=54*
O=C(c1cccs1)c1cn(Cc2ccccc2Cl)c2ccccc12,3,24,2,4,14,18,nt,
Cc1ccc([N+](=O)[O-])cc1,7,-15,nt,21*,1,7,4,
C[C@]1(O)CC[C@H]2[C@@H]3CCC4=CC(=O)CC[C@]4(C)[C@@]3(F)[C@@H](O)C[C@@]21C,nt,nt,nt,9.2*,nt,nt,1,
COC(=O)C(O)(c1ccc(N=Cc2ccccc2O)c(C)c1)C(F)(F)F (stereo not drawn),5,-2,39,10,5,-7,nt,
CCOC(=O)c1cc2c(cn1)[nH]c1ccccc12,21,2,22,-4,20,0,0,
O=c1oc2ccccc2c(O)c1C(c1ccc([N+](=O)[O-])cc1)c1c(O)c2ccccc2oc1=O,nt,nt,-17,12*,nt,nt,1,
SMILES,NALP3 yeast inh,tim10-1 inh,NALP1 yeast inh,V-ATPase pH,tim23-1 inh,TIM10 inh,V-ATPase pH SP,others
N#CC(C#N)=C(C#N)c1ccc(Nc2ccccc2)cc1,8,16,-11,-2,57*,-21,nt,tim23-1 conf=20
c1ccc(NC2=NCCCS2)cc1,6,7,10,1,-3,-12,nt,
Cc1ccc(C2C(S(C)(=O)=O)=C(O)C(=O)N2c2ccccc2)cc1 (stereo not drawn) (tested in a mixture with another compound),-4,3,6,7.7*,13,6,-1,
NS(=O)(=O)c1ccc(N=Cc2c(O)n(C3CCCCC3)c(=O)n(C3CCCCC3)c2=O)cc1,15,24,11,0,52*,32,nt,tim23-1 conf=46*
CCOC(=O)COc1ccc2c(c1)c(C(C)=O)c(C)n2Cc1ccccc1,-7,30,12,3,13,28,nt,
COc1cc2c(cc1/C=C/[N+](=O)[O-])OCO2,nt,nt,9,6,nt,nt,nt,
CCOP(=S)(OCC)SCC(=O)NC(C(=O)O)C(C)C (stereo not drawn),12,3,-6,4,10,-14,nt,
COc1ccc(/C=C2\C(=O)NC(=S)N(C)C2=O)cc1C,-1,20,9,1,14,-13,nt,
O=C1C2(c3ccccc3)CN3CN(C2)CC1(c1ccccc1)C3,9,-14,35,0,1,-6,nt,
CCN1C(=O)/C(=C\c2ccc([N+](=O)[O-])s2)C(=O)NC1=S,nt,nt,-3,nt,nt,nt,nt,
COc1ccc(N2C(=O)/C(=C/c3ccc(C)o3)C(=O)NC2=S)cc1,-1,12,1,11*,16,-4,82*,
O=C1NC(=O)C2(CCCc3ccc(N(CCCl)CCCl)cc32)N1 (stereo not drawn),nt,nt,nt,-3,nt,nt,nt,
CN1CCN(c2nc(N)cc(=O)[nH]2)CC1,8,14,26,-1,18,-11,nt,
CCN1CCN(C(=O)COc2ccc3oc4c(c3c2)CCCC4)CC1,12,12,nt,-2,10,5,nt,
CCn1c(O)c(C=Nc2ccc(S(N)(=O)=O)cc2)c(=O)n(CC)c1=S,7,10,12,1,10,2,nt,
COc1ccc2[nH]c(C)c(CCNCc3cn(C)c4ccccc34)c2c1,16,10,nt,5,14,3,nt,
C/C(=N\N1CCCCCC1)c1c(O)n(-c2ccc(C)cc2)c(=O)[nH]c1=O,-22,37,22,8.7*,16,35,-4,
C=CCN1C(=O)/C(=C/c2ccc(Br)s2)C(=O)NC1=S,13,21,11,5,56*,17,nt,tim23-1 conf=72*
Cc1ccc2nc(N3CCN(C)CC3)[nH]c2c1,4,-5,23,12*,9,-4,0,
